According to PMC4336329 (PLoS ONE, 2015):
Screen size: about 310,000 compounds; about 2,200 (0.71%) showed an effect of 50% or more. Effects have a minus sign here. Only a selection was taken, and strong results are over-represented in it overall.

Molecular target: human ether-à-go-go-related gene (hERG) potassium channel (human, UniProt Q12809)
Assay: primary screen, population patch clamp on CHO cells stably expressing hERG; higher = less effect of the substance

Chain of human ether-à-go-go-related gene (hERG) potassium channel (Q12809 whole entry, looked up): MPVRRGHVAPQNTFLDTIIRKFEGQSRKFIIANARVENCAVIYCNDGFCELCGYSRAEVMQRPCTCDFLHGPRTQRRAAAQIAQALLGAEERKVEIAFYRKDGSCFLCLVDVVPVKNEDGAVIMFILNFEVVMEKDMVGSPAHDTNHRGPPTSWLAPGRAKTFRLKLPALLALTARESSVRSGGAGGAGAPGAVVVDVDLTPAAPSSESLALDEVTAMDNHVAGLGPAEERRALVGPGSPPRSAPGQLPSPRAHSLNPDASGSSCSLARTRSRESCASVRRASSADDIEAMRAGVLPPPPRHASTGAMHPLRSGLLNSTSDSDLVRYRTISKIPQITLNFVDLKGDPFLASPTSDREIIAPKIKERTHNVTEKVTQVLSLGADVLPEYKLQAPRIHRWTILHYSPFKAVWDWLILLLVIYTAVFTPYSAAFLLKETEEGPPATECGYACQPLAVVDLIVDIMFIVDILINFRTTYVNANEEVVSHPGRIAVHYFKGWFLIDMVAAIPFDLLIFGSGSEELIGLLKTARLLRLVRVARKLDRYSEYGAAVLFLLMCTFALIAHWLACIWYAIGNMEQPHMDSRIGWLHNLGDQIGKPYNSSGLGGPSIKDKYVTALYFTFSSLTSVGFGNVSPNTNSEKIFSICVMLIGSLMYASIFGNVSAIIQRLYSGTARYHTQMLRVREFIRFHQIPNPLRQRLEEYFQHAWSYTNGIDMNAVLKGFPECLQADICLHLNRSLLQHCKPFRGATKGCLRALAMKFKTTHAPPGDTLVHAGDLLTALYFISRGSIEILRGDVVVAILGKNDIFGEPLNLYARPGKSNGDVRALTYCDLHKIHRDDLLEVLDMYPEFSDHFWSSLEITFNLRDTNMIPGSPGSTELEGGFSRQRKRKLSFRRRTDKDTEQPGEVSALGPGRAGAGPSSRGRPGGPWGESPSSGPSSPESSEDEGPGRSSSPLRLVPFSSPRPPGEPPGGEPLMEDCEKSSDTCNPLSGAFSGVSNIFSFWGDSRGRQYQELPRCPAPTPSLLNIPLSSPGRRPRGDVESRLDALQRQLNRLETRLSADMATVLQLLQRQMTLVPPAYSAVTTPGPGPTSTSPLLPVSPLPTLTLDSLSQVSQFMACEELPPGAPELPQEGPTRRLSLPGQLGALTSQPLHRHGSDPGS

SMILES	hERG current change (%, negative = inhibition) at 1uM
O=C(COc1ccc(Cl)cc1)N1CCN(Cc2ccc3c(c2)OCO3)CC1	-6.58%
C/C(Cn1nc([N+](=O)[O-])cc1C)=N\NC(=O)COc1c(Cl)cc(Cl)cc1Cl	-23.8%
CCC1(CC)NC(=O)N(CC(=O)OCC(=O)Nc2ccc(C(F)(F)F)cc2)C1=O	2.71%
CC(=O)Nc1ccc(C(=O)NC2CCCC2)cc1	6.35%
Cc1c(CCOC(=O)CC23CC4CC(CC(C4)C2)C3)sc[n+]1CC(=O)c1ccccc1.[Br-]	-6.04%
Oc1ccc(-c2[nH]ncc2-c2ccc(Br)cc2)c(O)c1	6.73%
COc1nc(N(C)S(=O)(=O)c2ccc(C)cc2)nc(C)c1Br	16.5%
CC(/C=N/n1c(-c2ccco2)n[nH]c1=S)=C\c1ccco1	13.9%
CCC(=O)N1c2ccc(S(=O)(=O)N3CCN(C)CC3)cc2CC1C (stereo not drawn)	4.4%
NC(=O)CSc1nc2ccccc2c(=O)n1Cc1ccco1	-15.1%
COc1ccc(-c2csc(N(CCCN(C)C)C(=O)c3ccc(C)cc3)n2)cc1.Cl	-17.2%
c1ccc(Cn2c(CNc3nc4ccccc4n3CCN3CCOCC3)nc3ccccc32)cc1	-54.4%
O=C(NCC1CCCO1)c1cccc2ccccc12 (stereo not drawn)	17.8%
CCN(CC)CCCNC(=O)COc1ccc2oc3c(c2c1)CCCC3.Cl	6.07%
CC(C)Cc1ccc(C(C)C(N)=Nc2ccc(O)cc2)cc1.Cl (stereo not drawn)	-71.8%
O=C(CN1CCOCC1)Nc1ccc([N+](=O)[O-])cc1Br	-11.7%
Cc1ccc(-c2nc(CS(=O)CC(=O)N3CCC4(CC3)OCCO4)c(C)o2)cc1 (stereo not drawn)	-3.05%
CCOC(=O)N1CCN(C(=O)C2CCCN(Cc3nc(-c4ccc(Cl)cc4)oc3C)C2)CC1 (stereo not drawn)	-57.7%
Cc1cc(C)cc(N2CC(O)Cn3c2nc2c3c(=O)[nH]c(=O)n2C)c1 (stereo not drawn)	9.84%
Cc1cc(C)c(CN2CCC(n3nccc3NC(=O)c3ccccc3Cl)CC2)cc1C	1.2%
CCc1nc2scc(-c3ccccc3)c2c(=O)n1N	2.81%

SMILES	hERG current change (%, negative = inhibition) at 1uM
CN(C)CCSCc1nnc2n1-c1ccc(Cl)cc1C(c1ccccc1Cl)=NC2.c1ccccc1	-51.9%
CC1CCN(CCOc2ccccc2-c2ccccc2)CC1.O=C(O)C(=O)O	-8.4%
COc1ccc(-n2c(-c3ccc(Cl)cc3)c[n+]3c2CCc2ccccc2-3)cc1.[Br-]	-70.3%
COc1cc(C(CCN2CCOCC2)c2c(OC)cc(OC)c3c(C)cc(=O)oc23)cc(OC)c1OC (stereo not drawn)	-70.3%
C[C@@H](CN1CCC(Cc2ccccc2)CC1)[C@@H](O)c1ccc(O)cc1.Cl	-60.5%
CCOc1ccc(CN2CCN(CCCc3ccccc3)C(CCO)C2)cc1 (stereo not drawn)	-75.8%
COc1ccc(-n2c(Cc3cccn3C)nnc2SCC(=O)Nc2cccc(NC(C)=O)c2)cc1	3.64%
COc1ccc(Cn2c(=N)c(C(=O)NC3CCCCC3)cc3c(=O)n4ccccc4nc32)cc1	-5.89%
CNC(=S)Nc1cc(C(=O)N2CCCC2)ccc1N1CCCC1	2.01%
O=C(CN1CCC(n2cnc3cc(F)ccc32)CC1)Nc1ccccc1Br	-23.5%
Cc1cc(N2CCN(c3ccccc3)CC2)n2cc(-c3ccccc3)nc2n1	-16.4%
COc1cc(CNCCc2ccccc2)ccc1OCc1ccc(Cl)nc1.Cl	-0.117%
Cc1[nH]n(-c2ccc([N+](=O)[O-])cc2)c(=O)c1C=NCCN1CCN(C(=O)c2ccccc2)CC1	-77%
COc1ccc(C2c3ccc(O)cc3Oc3ncn(Cc4ccccc4)c(=N)c32)cc1OC (stereo not drawn)	-0.742%
CCOc1ccc(CNCCc2ccc3c(c2)OCO3)cc1	-52.6%
COc1ccccc1C(=O)C1CCCN(C(=O)c2cccc(-n3cccn3)c2)C1 (stereo not drawn)	9.07%
CCn1cc(CCCC(=O)NCc2ccc(OC)cc2)c2ccccc21	15.1%
O=C(/C=C/c1ccccc1)NC(=S)Nc1ncccn1	14.1%
CCN(C(=O)CSc1ncnc2c1cnn2-c1ccccc1)C1CCS(=O)(=O)C1 (stereo not drawn)	9.57%
C=CCN(CC=C)CCOc1ccccc1[N+](=O)[O-].O=C(O)C(=O)O	1.55%
COCCCNC(=O)c1ccc(OC)c(OC2CCN(C(C)C)CC2)c1	14.6%

SMILES	hERG current change (%, negative = inhibition) at 1uM
O=C(CCN1CCOCC1)Nc1ccc(Br)cc1C(=O)c1ccccc1	-0.737%
CC(C)Cc1ccc(C(C)C(N)=NCCc2ccccc2)cc1.Cl (stereo not drawn)	-16%
CC(C)CC(=O)N1CCC(N(CCc2ccccc2)Cc2ccccc2)CC1.O=C(O)C(=O)O	7.09%
O=C(CCOc1ccccc1)Nc1ccnn1C1CCN(Cc2ccccc2)CC1	2%
C/C=C(/C)C(=O)OC1c2c(ccc3ccc(=O)oc23)OC(C)(C)C1OC(C)=O (stereo not drawn)	-36.9%
COc1ccc(NC(=O)c2ccc(S(=O)(=O)N3CCCC3)cc2)cc1OC	-102%
CCOC(=O)CNC(=O)Cn1cnc2c(nnn2-c2cccc(Cl)c2)c1=O	-0.825%
CCn1c(SCC(=O)NC2CCS(=O)(=O)C2)nnc1-c1ccccc1 (stereo not drawn)	6.72%
CCN(CC(=O)NCc1ccc(Cl)cc1)C(=O)NCc1ccc(Cl)cc1	-54.1%
COC(=O)c1ccc(/C=N/NC(=O)C2CC(=O)N(c3ccc(F)cc3)C2)cc1 (stereo not drawn)	16.8%
O=c1cc(CS(=O)(=O)c2ccccc2)nc(-c2ccncc2)[nH]1	11.3%
COc1ccc(O)c(/C=N/NC(=O)CN2CCS(=O)(=O)CC2)c1	15.5%
O=C(CCN1C(=O)C2C3C=CC(C3)C2C1=O)N1CCN(c2ccc([N+](=O)[O-])cc2)CC1 (stereo not drawn)	-49.5%
Cc1ccc(Cn2nnnc2CN2CCC(c3nc4ccc(Cl)cc4[nH]3)CC2)cc1	4.97%
CCOC(=O)c1cnc(-n2nc(C)cc2C)nc1NNc1nc(-c2ccccc2)cc(-c2ccccc2)n1	-1.53%
O=C(CO/N=C/c1ccc(OC(F)F)cc1)NCc1ccc(F)cc1	-52%
Cc1ccc2c(CN3CCCCC3)cc(=O)oc2c1	6.38%
Cc1ccc(S(=O)(=O)CC(O)COc2ccc(F)cc2Cl)c(C)c1 (stereo not drawn)	7.06%
CC(C)Oc1ccc(CN2CCC(n3nccc3NC(=O)C3CC3)CC2)cc1	-68.4%
CCOC(=O)C1(Cc2ccccc2)CCN(Cc2cccn2-c2cccnc2)CC1	1.67%
CCN(CC)c1ccc(NC(=O)CN2CCN(CC(=O)Nc3ccccc3OC)CC2)cc1	-0.407%
